# Compounds with a hit are over-represented: about 11% of the library has one in this group of screens.
# CBFb RUNX1 block = blocks binding between human CBF-beta and RUNX1 | AlphaScreen CBFb-His/RUNX1-biotin binding, biochemical | Potency, µM (highest dose often 59.8 µM), for the others: at the top dose activity, negative = inhibition, actives largely listed as inhibitors | 230,000 tested, under 10 active | AID 1477; also: % of control where 0% means no effect
#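 Bead-based AlphaScreen assay; binding partners His-tagged CBF-beta and biotinylated RUNX1 at 30 nM each. Compound exposure 15 min after a 20-min protein preincubation; bead step 90 min; all steps at room temperature.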
# HTT cytoprotect = protects HTT-Q103 PC12 cells, measured by ATP | Potency, µM (doses to about 56.4 µM), without a hit: cytoprotection (ATP increase), most hits filed as activators | 230,000 tested, 0.14% active | PC12 HTT-Q103 induced, cytoprotection, ATP luminescence, 40 h; also: potency is read from the fitted curve at half-maximal effect; % of control where 0% means no effect; nearly all actives have a fitted effect of over 45% in size
#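 PC12 cells stably carrying ecdysone-inducible Htt exon 1 (Q103)–GFP were induced with 100 nM tebufenozide (final) alongside library compounds in a dose series. Cytoprotection was scored as retained ATP by ATPlite luminescence.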
# HTT aggregate = inhibitors of mutant huntingtin aggregate formation in PC12 cells. 220,000 tested, 1.1% active. PC12 HttQ103-GFP aggregates, Acumen cytometry, 40 h. Potency, µM (series often up to 46.1 µM), without a hit: at the top dose activity change, negative = inhibition, most hits filed as inhibitors. AID 1688; also: potency is read from the fitted curve at half-maximal effect; % is scaled to controls: 0 for no effect and ±100 for the full control effect; nearly all actives have a fitted effect of over 60% in size
#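 Read-out: GFP aggregate count by laser scanning cytometer (488 nm excitation, 500-530 nm emission, 1–25 µm objects >6 SD above background). Cells: PC12, inducible HTTex1-Q103-GFP, 100 nM tebufenozide; compounds titrated.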
# HPGD inh = blocks human HPGD enzyme activity | 150,000 tested, 4.3% active | P15428 | purified HPGD, NADH fluorescence kinetic, PGE2 substrate | Potency, µM, without a hit: at the top dose activity change, negative = inhibition, hits mostly inhibitors; active = well fitted inhibition curve with a large enough effect, not every such curve was filed as active; inconclusive = small, poorly fitted or top-dose-only effect, or another doubt; inactive = no such curve, though single readings can be large or run the other way; also: potency is read from the fitted curve at half-maximal effect; % is scaled to controls: 0 for no effect and ±100 for the full control effect
# Target sequence (P15428 whole entry, looked up): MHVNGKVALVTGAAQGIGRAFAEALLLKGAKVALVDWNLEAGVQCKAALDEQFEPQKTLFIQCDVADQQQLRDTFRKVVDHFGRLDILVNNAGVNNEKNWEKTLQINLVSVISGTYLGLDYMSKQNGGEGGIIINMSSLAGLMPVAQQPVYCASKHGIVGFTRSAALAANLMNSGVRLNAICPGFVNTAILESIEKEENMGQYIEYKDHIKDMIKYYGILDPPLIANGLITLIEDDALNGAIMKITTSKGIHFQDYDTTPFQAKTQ
#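 20 nM HPGD preincubated 15 min at room temperature with compound in 50 mM Tris-HCl pH 8, 0.01% Tween 20. Started with 1 mM NAD+ and 30 uM prostaglandin E2; NADH fluorescence (360/450 nm) read 5 times over 30-s intervals, last minus first.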
# ALDH1A1 block = inhibitors of human aldehyde dehydrogenase 1A1. Potency, µM (titrated, usually from 75.3 µM), for the others: top-dose activity, negative = inhibition, usual class: inhibitors. P00352. Purified ALDH1A1, NADH fluorescence, propionaldehyde substrate. AID 1030. 220,000 tested, 7.3% active; active = well fitted inhibition curve with a large enough effect, not every such curve was filed as active; inconclusive = small, poorly fitted or top-dose-only effect, or another doubt; inactive = no such curve, though single readings can be large or run the other way;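 also: potency is read from the fitted curve at half-maximal effect; plate controls were no enzyme wells and a reference inhibitor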
# PNC inhibitor = perinucleolar compartment assembly inhibition. PC3M PTB-GFP, PNC prevalence imaging, 16 h; hits give low values. activity change (PNC), negative = inhibition, % at 10 µM. 140,000 tested, 3.1% active;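 active = readout at or below -70, meaning at least 70% loss of cells showing the perinucleolar compartment, a nuclear body marking cancer cells; inconclusive = readout between -30 and a set limit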;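 also: plate controls were DMSO wells for no effect and camptothecin positive control wells for full effect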
#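 Read-out is percentage of cells bearing a perinucleolar compartment, from automated 20x imaging of fixed, Hoechst-stained PC3M PTB-GFP cells. Cells were seeded 4 h, then exposed 16 h to compound (23 nl of library stock) in duplicate plates.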
# Numbers without * were called inactive; ? = inconclusive; · = no result shown; [ ] = another dose, or the depositor's remark. Unless noted, calls follow the shape of the dose curve; as a rule, active = well fitted curve in the direction sought with a large enough effect; inconclusive = small, poorly fitted or top-dose-only effect, or another doubt; inactive = no such curve, though single readings can be large; an effect the other way counts as inactive or inconclusive.
SMILES,CBFb RUNX1 block,HTT cytoprotect,HTT aggregate,HPGD inh,ALDH1A1 block,PNC inhibitor
Cc1nc(NCc2ccccc2)c2nc(-c3ccccc3)n(CCCN3CCOCC3)c2n1,-9%,-31%,·,?,?,·
S=C(NCc1cccs1)Nc1ccccc1,1%,16%[10 µM],18%,13µM*,?,40
CCOc1ccc(NC(=O)CN2CCN(C3c4ccccc4-c4ccccc43)CC2)cc1,-1%,15%[10 µM],?,-17%,11µM*,7
COc1ccc(-n2nnc3c(SCc4ccccc4)ncnc32)cc1,6%,-9%,-1%,16µM*,13µM*,-15
COc1ccccc1-n1cnc2cc(C(=O)NCCCN3CCOCC3)ccc21,6%,22%[1.9 µM],12%,-20%,-8%,30
CCCCCCn1c(NCC)nc2c1c(=O)n(C)c(=O)n2C,9%,-42%[0.074 µM],4µM*,-14%,7%,-28
N[C@@H](Cc1nn[nH]n1)C(=O)O,·,-22%[10 µM],·,-1%,6%[13.5 µM],·
COc1ccc2cc(C(=O)N/N=C/c3sc4ccccc4c3O)ccc2c1,·,-5%[10 µM],?,-17%,0%,?
Cc1cc(C)c(C(=O)COc2cccnc2[N+](=O)[O-])cc1C,-27%,-97%,?,-19%,1.6µM*,21
CCOC(=O)CSc1n[nH]c(NC(=O)NC(C)C)n1,2%,2%[10 µM],-16%[9.22 µM],·,6%,·
CCN(CC)CCCNC(=O)c1ccc(-n2c(=O)c(=O)[nH]c3ccccc32)cc1,·,·,·,-3%,0%,·
Cc1ccccc1-c1nccc(NCc2cccnc2)n1,·,1%,·,·,?,·
COc1ccc(CCn2c(C)c(C(C)=O)c(C(C)=O)c2C)cc1OC,2%,-19%,4%,·,0%,·
COc1ccc(C(=O)c2ccc(N3CCN(C(=O)c4ccc(F)cc4)CC3)c(F)c2)cc1Br,1%,-49%,13µM*,?,?,-26
O=C(C(Cc1ccccc1)N1C(=O)c2ccccc2C1=O)N1CCc2ccccc21 (stereo not drawn),-5%,30%[10 µM],?,-8%,-1%,-100*
Cc1ccc(O)c(C(=O)CC(=O)c2cccc(F)c2)c1,-4%,-6%[10 µM],18µM*,22µM*,-8%,?
CCC(OC(=O)c1nsc(Cl)c1Cl)C(=O)NCc1cccs1 (stereo not drawn),17%,18%[1.9 µM],-12%,25µM*,3%,-20
CC(C(=O)O)c1ccc(C(=O)c2cccs2)cc1 (stereo not drawn),12%,-45%,·,?,?,·
Cc1cc(NC(=O)CSc2cn(CCNC(=O)c3ccccc3)c3ccccc23)no1,-1%,-3%,-4%,3%,?,-30
Cc1nc(-c2ccc(C(=O)N3CCOCC3)cc2)cs1,5%,-5%,-5%,8.9µM*,10%,?
CCCCn1nnnc1SCC(=O)Nc1ccc2c(c1)OCCO2,7%,-14%[10 µM],0%,-8%,4.5µM*,33
CCOc1cccc(C(=O)NC(=S)Nc2cccc(C)c2)c1,-4%,37%[10 µM],1%,-9%,8.9µM*,-30
COc1ccccc1NC(=O)C(C)Sc1nnnn1C (stereo not drawn),2%,2%,22%,-4%,8.9µM*,-20
CO[C@H]1COC(=O)[C@H]2CCCN2C(=O)[C@@H](C)COC(=O)C/C=C\[C@@H]1C,-2%[13.1 µM],-7%[10 µM],·,·,21%[13.5 µM],·
Cc1ccc(NC(=S)Nc2cc(-c3ccccc3)[nH]n2)cc1Cl,2%,-21%,-2%,·,?,·
SMILES,CBFb RUNX1 block,HTT cytoprotect,HTT aggregate,HPGD inh,ALDH1A1 block,PNC inhibitor
Cc1cc(C(=O)CSc2nnnn2C)c(C)n1Cc1ccco1,-16%,6%[10 µM],5%[9.22 µM],·,28µM*,·
CCCN(C(=O)c1ccco1)c1nnc(-c2ccccc2C)s1,2%,-72%[10 µM],-19%[9.22 µM],·,8.9µM*,·
Cc1ccc(S(=O)(=O)N/N=C2/CC(=O)CC(C)(C)C2)cc1[N+](=O)[O-],-1%,3%[10 µM],-17%[9.22 µM],·,·,·
Cc1c(N2C(=O)c3ccc4c5c(ccc(c35)C2=O)CC4)c(=O)n(-c2ccccc2)n1C,-24%,5%[10 µM],5%,?,?,-92*
Cc1cc(C)c(NC(=O)/C=C\C(=O)O)c([N+](=O)[O-])c1,3%,3%,6%,22µM*,10µM*,5
COC(=O)C1=C(C(=O)OC)[C@@H]2N(C)c3ccccc3[C@@]23C[C@@H](CO)N(C(=O)c2ccco2)C3=N1,10%[13.1 µM],-43%[10 µM],·,5%,-2%[13.5 µM],·
